This is a sample that favours compounds with a hit; in the whole collection about 6.3% have one here.
Autofluor 339: intrinsic fluorescence of library compounds, ex339/em460 – biochemical, MLSMR library, data from DPM-DC assay, artefact control, profiling panel; compound autofluorescence, ex339/em460 nm, NADH buffer; stronger effect = higher value; 1 = no-compound wells, NADH background; fluorescence fold increase at 10 µM; hit rate 5.5% among 65,000; AID 709, 2007;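 active = at 10 µM, mean starting fluorescence two-fold or more over control wells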;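 also: signal is the first read of a kinetic run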
MK inhibit: S. pneumoniae MK inhibitors, primary screen, biochemical, PK/LDH-coupled NADH absorbance | mevalonate kinase [Streptococcus pneumoniae D39] | purified MK, PK/LDH-coupled NADH absorbance 340 nm | inhibition, % at 10 µM | hit rate 0.48% among 65,000;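 active = ranked among the strongest by inhibition in the single 10 µM screen, a fixed top-ranked set picked for dose follow-up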
A340 absorber: compound light absorbance at 340 nm, profiling panel, artefact control, biochemical, MLSMR library, data from PS, PMK, MK assays. compound absorbance at 340 nm, fold over control. fold change at 10 µM. 65,000 tested, under 10 active. AID 708, 2007;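 active = at 10 µM dose, initial 340 nm absorbance at least 2 fold that of control wells; inactive = change under 2 fold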;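 also: initial absorbance extrapolated from kinetic A340 decline of NADH oxidation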
NADH enzymes: inhibitors of PK/LDH coupling enzymes, profiling panel, artefact control, biochemical, MLSMR library | coupled PK/LDH NADH assays, four targets | IC50, µM (highest dose often 10 µM) | hit rate 0.02% among 65,000 | AID 774, 2007;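 active = single-dose screening hits from any of four coupled enzyme assays that gave an IC50 when retested across doses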;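 also: the DPM-DC format reads NADH fluorescence rather than 340 nm absorbance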
Spn PMK inh: S. pneumoniae PMK inhibitors, primary screen, biochemical, mevalonate pathway, pilot trial included; phosphomevalonate kinase (Streptococcus pneumoniae D39); purified PMK, PK/LDH-coupled NADH absorbance 340 nm; inhibition, % at 10 µM; hit rate 0.49% among 65,000; AID 539, 2006;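 active = top-ranked compounds by inhibition in the single 10 µM screen, taking a fixed number of the strongest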
DPM-DC inhibit: S. pneumoniae DPM-DC inhibitors, primary screen, biochemical, PK/LDH-coupled NADH fluorescence; diphosphomevalonate decarboxylase (Streptococcus pneumoniae D39); calls only at 10 µM; hit rate 0.49% among 65,000; purified DPM-DC;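 active = the 320 compounds with the highest percent inhibition in the single-dose primary screen, excluding strongly autofluorescent ones, cut at about 32% in these data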;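 also: kinetic rate of NADH fluorescence loss reporting ADP formed by the decarboxylase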
Hits are given with their value; n = inactive; x = no result given.

SMILES	Autofluor 339	MK inhibit	A340 absorber	NADH enzymes	Spn PMK inh	DPM-DC inhibit
COCCOC(=O)c1c(N)n(Cc2ccco2)c2nc3ccccc3nc12	2.33	n	n	n	n	x
CC(=NCCO)c1c(O)n(C)c(=O)n(C)c1=O	n	n	n	n	n	n
CCC1CCCCN1P(=O)(c1ccc(C)o1)C(C)(C)C (configuration not stated)	n	n	n	n	n	n
CCOC(=O)c1c(C)n(Cc2ccco2)c2ccc(OC)cc12	n	n	n	n	n	n
Cc1nn(Cc2ccccc2Cl)c(Cl)c1C(=O)OCC(=O)NCc1ccco1	n	n	n	n	n	n
Cc1cc(C)c(C(=O)CN2CCOCC2)c(C)c1	n	n	n	n	n	n
CC(C)OC(=O)c1c(N)n(Cc2ccco2)c2nc3ccccc3nc12	2.28	n	n	n	n	x
